The source of these data is PubChem BioAssay (NCATS).

Structures are written as SMILES. Records with an inconclusive call do not appear. The source made the active and inactive calls. Calls come from the whole dose curve; as a rule, active = well fitted cell-killing curve with a large enough effect; inconclusive = small, poorly fitted or top-dose-only effect, or effect the other way; inactive = no such curve, though single readings can be large or run the other way.
Potency is the fitted concentration of half-maximal effect.

A short description of the assay: Quantitative High-Throughput drug screen in 47 multiple myeloma cell lines against the NCATS MIPE library collection: KMS12PE_JCRB cell viability assay (AID 1918972). Note: nearly all actives have a fitted effect of over 30% in size. As to conditions: KMS12PE myeloma viability, CellTiter-Glo ATP, 48 h; series mostly up to 45.8 µM. From the text:
PI: Beverly A. Mock Ph.D.
Laboratory of Cancer Biology and Genetics,
Center for Cancer Research, National Cancer Institute,
National Institute of Health, Bethesda, Maryland
Drug resistance and disease progression are common in multiple myeloma (MM) patients, underscoring the need for new therapeutic combinations. […] We hypothesized that effective combinations would reduce MYC expression and enhance p16 activity. […] These preclinical data identify potentially useful drug combinations for evaluation in drug-resistant MM and reveal potential mechanisms of combined drug sensitivity.
Described herein is the primary MIPE qHTS used to cherrypick compounds. Validated compounds were then further tested for potential synergistic activiy.
[1] Peat TJ, Gaikwad SM, Dubois W, Gyabaah-Kessie N, Zhang S, Gorjifard S, Phyo Z, Andres M, Hughitt VK, Simpson RM, Miller MA, Girvin AT, Taylor A, Williams D, D'Antonio N, Zhang Y, Rajagopalan A, Flietner E, Wilson K, Zhang X, Shinn P, Klumpp-Thomas C, McKnight C, Itkin Z, Chen L, Kazandijian D, Zhang J, Michalowski AM, Simmons JK, Keats J, Thomas CJ, Mock BA. Drug combinations identified by high-throughput screening promote cell cycle transition and upregulate Smad pathways in myeloma. Cancer Lett. 2023 Aug 1;568:216284. doi: 10.1016/j.canlet.2023.216284. Epub 2023 Jun 24. PMID: 37356470; PMCID: PMC10408729.
SEQUENCE No. (e.g., 1, 2, 3, etc.); […] (e.g., Cells, Incubation, Reagent, etc.); VALUE and DESCRIPTION.
1; Cells; 5 uL; white, solid bottom 1536-well Greiner assay plate.
2; Compounds; 23 nL; Kalypsis pin tool (Wako USA) equipped with a 1536-well pin head to transfer to the assay plates.
3; Incubation; 48 hours; 37C incubation.
4; Reagent;5uL; CellTiter Glo (Promega).
5; Detector; 425V; Luminescence; Viewlux PerkinElmer.
NOTES (numbers refer to Sequence numbers above)
1. The cell-based screening methods employed in this study were like those previously published. Briefly, the corresponding myeloma cell lines were screened in 1,536-well plates with 500 cells, 5-uL per well for inhibition of cell viability (assessed by measuring ATP levels with CellTiterGlo).
2. NCATS MIPE 4.0 library of approved and investigational drugs were added using the Kalypsis pin tool. Wells treated with DMSO only for 100% viability and media only wells for 0% viability were used as controls.
3. The assay plates were covered and incubated for 48 hours in a 37C, 5% CO2 incubator with controlled humidity.
4. After 48 hours, CellTilter-GloTM luminescent substrate mix (Promega) reagent was added to the assay plate and plates we incubated for 5 min at room temperature.
5. Signal was measured as median relative luminescence units on a ViewLux (PerkinElmer) multiplate reader.
[1] Heske CM, Davis MI, Baumgart JT, Wilson K, Gormally MV, Chen L, Zhang X, Ceribelli M, Duveau DY, Guha R, Ferrer M, Arnaldez FI, Ji J, Tran HL, Zhang Y, Mendoza A, Helman LJ, Thomas CJ. Matrix Screen Identifies Synergistic Combination of PARP Inhibitors and Nicotinamide Phosphoribosyltransferase (NAMPT) Inhibitors in Ewing Sarcoma. Clin Cancer Res. 2017 Dec 1;23(23):7301-7311. doi: 10.1158/1078-0432.CCR-17-1121. Epub 2017 Sep 12. PMID: 28899971; PMCID: PMC6636827.
Take `Cc1ccc(O)c(C(CCN(C(C)C)C(C)C)c2ccccc2)c1` (stereo not given): the Potency entry was “inactive”.
Turning to `CCS(=O)(=O)Nc1ccc2[nH]c(O)c(C(=Nc3ccc(CN4CCCCC4)cc3)c3ccccc3)c2c1`, the Potency was 0.148 µM (active).
As for `CCOc1cc2ncc(C#N)c(Nc3ccc(OCc4ccccn4)c(Cl)c3)c2cc1NC(=O)C=CCN(C)C`, the Potency was 0.264 µM (active).
Take `COC(=O)C=CC(=O)OC`: the Potency entry is “inactive”.
Regarding `C[C@]12CCC(=O)C=C1[C@@H]1CC1[C@H]1[C@H]3[C@@H]4C[C@H]4[C@@]4(CCC(=O)O4)[C@@]3(C)CC[C@H]12` (stereo not given in full), the Potency is 20.9 µM (active).
For the compound `CN(C)CCN1C(=O)c2cccc3cc(N)cc(c23)C1=O`, the Potency is 18.7 µM (active).
Regarding `C[C@@H]1[C@H](C)CC[C@]2(C(=O)O)CC[C@]3(C)C(=CC[C@@H]4[C@@]5(C)C[C@@H](O)[C@H](O)[C@@](C)(CO)[C@H]5CC[C@]43C)[C@@H]12`, the Potency result is “inactive”.
In the case of `COC(=O)[C@@H]1[C@H]2C[C@@H]3c4[nH]c5ccccc5c4CCN3C[C@@H]2CC[C@@H]1O`, the Potency entry is “inactive”.
The result for `COc1ccc(C=Cc2cc(OC)c(OC)c(OC)c2)cc1NC(=O)[C@H](N)CO` reads 0.0118 µM (active); that for `COc1cc2c(cc1OC)[C@@H]1C(=O)c3ccc4c(c3O[C@@H]1CO2)C=CC(C)(C)O4`, 0.372 µM (active); that for `CCOC(=O)[C@@H](N)Cc1ccc(-c2cc(O[C@H](c3ccc(Cl)cc3-n3ccc(C)n3)C(F)(F)F)nc(N)n2)cc1`, 10.5 µM (active).
The result for `COc1ccc(CCC(=O)c2c(O)cc(O[C@@H]3O[C@H](CO)[C@@H](O)[C@H](O)[C@@H]3O[C@@H]3O[C@@H](C)[C@H](O)[C@@H](O)[C@@H]3O)cc2O)cc1O` reads “inactive”.
On to `CCCCCCCN(CC)CCCC(O)c1ccc(NS(C)(=O)=O)cc1` (stereo not given), for which the Potency is 16.6 µM (active).
On to `CC(C)(O)Cn1c(NC(=O)c2ccc(-c3cn[nH]c3)s2)nc2cc(CN3CCOCC3)ccc21`, for which the Potency is 0.469 µM (active).
As for `O=C1NC(=O)C(=Cc2ccc3nccc(-c4ccncc4)c3c2)S1`, the Potency was 0.332 µM (active).
The result for `C=CCNc1c(O)cc2c(O)c1C[C@@H](C)C[C@H](OC)[C@@H](O)[C@@H](C)C=C(C)[C@H](OC(N)=O)[C@@H](OC)C=CC=C(C)C(=O)N2` reads 0.105 µM (active); that for `Cn1cnc2c(F)c(Nc3ccc(Br)cc3F)c(C(=O)NOCCO)cc21`, “inactive”; that for `COC(=O)[C@H](CCCN=C(N)N)NS(=O)(=O)c1ccc(C)cc1`, “inactive”.
Consider `OC[C@@H](O)[C@@H](O)[C@H](O)[C@@H](O)CO`, for which the Potency result was “inactive”.
For the compound `N[C@H]1CN(c2c(F)cc3c(=O)c(C(=O)O)cn(C4C[C@@H]4F)c3c2Cl)CC12CC2` (stereo not given in full), the Potency result is “inactive”.
Take `CC(=O)O[C@H]1C[C@@H]2CC[C@H]3[C@H]4C[C@H]([N+]5(C)CCCCC5)[C@@H](OC(C)=O)[C@@]4(C)CC[C@@H]3[C@@]2(C)C[C@H]1N1CCCCC1`: the Potency entry was “inactive”.
With `COc1cccc2c1C(=O)c1c(O)c3c(c(O)c1C2=O)C[C@@](O)(C(=O)CO)C[C@H]3O[C@H]1C[C@H](N)[C@H](O)[C@H](C)O1`, the Potency was 1.48 µM (active).
On to `CCc1nc(-c2cccc(C)c2)c(-c2ccnc(NC(=O)c3ccccc3)c2)s1`, for which the Potency is 6.62 µM (active).
`O=c1ccn([C@@H]2O[C@H](CO)[C@H](O)[C@@H]2F)c(=O)[nH]1`: the Potency entry is “inactive”.
Take `C[C@H](NC(=O)C(C#N)=Cc1cccc(Br)n1)c1ccccc1`: the Potency is 16.6 µM (active).
On to `Cn1cc(CNCC2CCN(c3ncc(C(=O)NO)cn3)CC2)c2ccccc21`, for which the Potency was 0.0372 µM (active).
For the compound `O=C(NC1CC1)c1cccc(-c2ccc3c(NC(=O)C4CC4)n[nH]c3c2)c1`, the Potency result is “inactive”.
On to `CC(=O)SCC(Cc1ccccc1)C(=O)NCC(=O)OCc1ccccc1` (stereo not given), for which the Potency is 1.66 µM (active).
Consider `COc1cc(O)c2c(c1)C1OC1C[C@H](O)[C@H](O)C(=O)C=CC[C@H](C)OC2=O` (stereo not given in full), for which the Potency is 11.8 µM (active).
On to `COc1cc2c(Nc3ccc(Cl)c(Cl)c3F)ncnc2cc1OCC1C[C@@H]2CN(C)C[C@H]2C1`, for which the Potency is 1.87 µM (active).
In the case of `C=C1C[C@@]2(O)O[C@@]3(C[C@H]2C(C)C)[C@H](C)CC[C@H]13`, the Potency entry is “inactive”.
Turning to `CCN(CC)Cc1ccc2cc(COC(=O)Nc3ccc(C(=O)NO)cc3)ccc2c1`, the Potency was 0.469 µM (active).
On to `COc1ccc(S(=O)(=O)Nc2cc(-c3c(O)ccc4ccccc34)c(O)c3ccccc23)cc1`, for which the Potency is 13.2 µM (active).
The value for `CC(C)C[C@H](NC(=O)CNC(=O)c1cc(Cl)ccc1Cl)B1OC(=O)CC(CC(=O)O)(C(=O)O)O1` (stereo not given in full) was 0.0469 µM (active).
Take `C[C@H](O)[C@@H]1C(=O)N2C(C(=O)O)=C(S[C@@H]3CN[C@H](CNS(N)(=O)=O)C3)[C@@H](C)[C@@H]12`: the Potency result is “inactive”.
Consider `c1ccc(CNc2nc(NCc3ccccc3)c3ccccc3n2)cc1`, for which the Potency is 5.9 µM (active).
The result for `CCn1c(=O)c2c(nc(C=Cc3ccc(OC)c(OC)c3)n2C)n(CC)c1=O` reads 20.9 µM (active); that for `CCN(CC)CCCCNc1ncc2c(n1)N(C)C(=O)N(c1c(Cl)c(OC)cc(OC)c1Cl)C2`, “inactive”.
Regarding `COC(=O)[C@@H]1CC2=CC(=O)CC[C@]2(C)[C@@]23O[C@@H]2C[C@@]2(C)[C@H](CC[C@@]24CCC(=O)O4)[C@@H]13`, the Potency result is “inactive”.
The value for `N#Cc1c(C2CCNCC2)cc(-c2c(O)cccc2OCC2CC2)nc1N` was 20.9 µM (active).
